SMILES strings stand for the structures. Unmarked numbers belong to inactive results. Results filed as inconclusive are left out. Activity calls are given as the source filed them. Unless noted, the call rests on the fitted dose curve.

Assay [1] is described as follows: Nuclear factor erythroid 2-related factor 2/antioxidant responsive element (Nrf2/ARE) small molecule agonists: qHTS cell viability counter screen in human keratinocytes (AID 1919968; active means well fitted curve in the direction sought with a large enough effect in the repeat runs; an effect the other way counts as inactive or inconclusive; further: nearly all actives have a fitted effect of over 55% in size; further: potency means the concentration at half of the fitted maximal effect). In a few lines: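 HaCaT ARE reporter line, 1,500 cells/well; 5 h settle, 37 C/5% CO2; cpd in DMSO pinned; 23 h exposure; CellTiter-Fluor, 1 h; fluorescence.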
For orientation: Quantitative high-throughput screening tests each substance at several concentrations.

A short description of assay [2]: Nuclear factor erythroid 2-related factor 2/antioxidant responsive element (Nrf2/ARE) small molecule agonists: luciferase reporter gene qHTS assay in human keratinocytes (AID 1919969; further: nearly all actives have a fitted effect of over 35% in size; further: potency means the concentration at half of the fitted maximal effect). (In general: Reporter assays use an easily measured gene product as a stand-in for the process of interest.)
Assay [3] deals with Gonadotropin-releasing hormone receptor (Homo sapiens) (UniProt P30968). The assay can be described thus: Human gonadotropin-releasing hormone receptor (GnRHR) small molecule agonists, calcium flux assay in GnRHR-HEK293 cells (AID 1920063). Further: nearly all actives have a fitted effect of over 35% in size. In a few lines:
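GnRHR-HEK293, 1500 cells/well, 18 h 37 C/5% CO2; Ca dye 1 h 37 C; cpd pinned (DMSO), agonist mode; kinetic FL 480/540, 3 min, 1 s reads; 15 conc, n=3.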
(Calcium flux is commonly read through the fluorescence of an indicator in the cells.)

Assay [4] deals with KiSS-1 receptor (Homo sapiens) (UniProt Q969F8). The assay can be described thus: Human kisspeptin (KISS1R) small molecule agonists, calcium flux assay in KISS1R-HEK293 cells (AID 1920064; active means well fitted curve in the direction sought with a large enough effect in the repeat runs; an effect the other way counts as inactive or inconclusive). In a few lines:
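Stable human KISS1R HEK293 line; 18 h plating, 37 C/5% CO2; calcium dye 1 h 37 C; compound pin transfer; kinetic fluorescence Ex/Em 480/540, 3 min.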

Assay [5] can be described thus: G protein-coupled receptor (GPCR) small molecule agonists, calcium flux assay: HEK293 wild type cell line counter screen (AID 1920065). Summed up: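 Kinetic fluorescence at Ex/Em 480/540, recorded every second over 3 min, served as the read-out after compound addition. Each compound was tested at 15 concentrations in triplicate on cells pre-loaded with calcium dye for 1 h.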

Assay [6] in a line: p53 small molecule agonists, cell-based qHTS assay: qHTS cell viability counter screen (AID 1963581). Further: nearly all actives have a fitted effect of over 45% in size. Summed up: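 HCT-116 p53RE-bla cells, 4,000/well, plated 5 h before compound pin transfer; 16 h at 37 C; bla substrate 2 h RT; then CellTiter-Glo, 30 min RT, luminescence.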
The nature of assay [7]: p53 small molecule agonists, cell-based qHTS assay (AID 1963582; active means well fitted activation curve with a large enough effect in the signal ratio in the repeat runs, not every such curve was filed as active; the % refers to the signal ratio). In a few lines: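 Reporter line: p53RE-bla. Pre-incubation 5 h, 37 C, 5% CO2; compound (DMSO, pin tool) 16 h, 37 C; B/G FRET substrate 2 h RT; fluorescence intensity read.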
The nature of assay [8]: cAMP Responsive Elements (CRE) small molecule agonists, cell-based qHTS assay (AID 1963590). In a few lines: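 HEK 293T CRE-bla, 2,000 cells/well, 18 h preincubation 37 C/5% CO2; cpds (DMSO) pinned, 3 h; LiveBLAzer B/G FRET substrate, 2 h RT.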
Assay [9] in a line: cAMP Responsive Elements (CRE) small molecule antagonists, cell-based qHTS assay (AID 1963591; active means well fitted inhibition curve with a large enough effect in the signal ratio in the repeat runs, not every such curve was filed as active; the % refers to the signal ratio; further: potency means the concentration at half of the fitted maximal effect). Summed up: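 Beta-lactamase reporter read by FRET substrate (LiveBLAzer B/G) after 2 h at room temperature. CRE-bla HEK293T cells had received compound plus 0.25 uM (final) NKH477 for 3 h at 37 °C.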
Assay [10] addresses D(2) dopamine receptor (Homo sapiens) (UniProt P14416). The assay can be described thus: Dopamine D2 receptor (DRD2) small molecule agonists, cell-based qHTS assay (AID 1963594). Further: nearly all actives have a fitted effect of over 35% in size. In a few lines:
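HEK293 cells stably expressing human DRD2, pre-treated with PDE inhibitor Ro20-1724 (0.1 mM final) and compound 10 min at room temperature, then stimulated with NKH477 (200nM […]) for 30 min. cAMP read by HTRF (665/620 nm).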

For assay [11] the target is unchanged. The assay can be described thus: Dopamine D2 receptor (DRD2) small molecule antagonists, cell-based qHTS assay (AID 1963595; active means well fitted inhibition curve with a large enough effect in the signal ratio in the repeat runs, with a control signal flat; the % refers to the signal ratio). Summed up:
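HTRF cAMP read-out at 665 and 620 nm emission (340 nm excitation). Antagonist mode: compounds were tested against 12 nM quinpirole in DRD2-HEK293 cells, with 200 nM NKH477 raising cAMP and 0.1 mM Ro20-1724 blocking its breakdown.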

Assay [12] is described as follows: p53 small molecule agonists, cell-based qHTS assay with rat liver microsomes: qHTS cell viability counter screen (AID 1963580). Further: nearly all actives have a fitted effect of over 45% in size. Further: potency means the concentration at half of the fitted maximal effect. In a few lines:
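Viability is assessed in parallel with the p53 reporter read: HCT-116 p53RE-bla cells receive compounds plus rat microsomes and NADPH (0.5 mg/mL final apiece), incubate 16 h at 37 C, and then CellTiter-Glo luminescence is recorded.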

For assay [13], the target named is 5-hydroxytryptamine receptor 2A (Homo sapiens) (UniProt P28223). The assay is described as follows: 5-hydroxytryptamine receptor 2A (HTR2A) small molecule antagonists, cell-based qHTS assay (AID 1963586). Further: nearly all actives have a fitted effect of over 45% in size. Further: potency means the concentration at half of the fitted maximal effect. Summed up:
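Antagonist-mode intracellular calcium assay: DOI (4 nM) added after 5 min compound pre-incubation at room temperature to dye-loaded HTR2A-CHO cells. Fluorescence followed for 3 min, sampled every second.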

Assay [14] shares this target. The assay is described as follows: 5-hydroxytryptamine receptor 2A (HTR2A) small molecule agonists, cell-based qHTS assay (AID 1963587). Further: nearly all actives have a fitted effect of over 30% in size. In a few lines: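 CHO cells stably expressing human HTR2A, plated 18 h, loaded with calcium dye 1 h at 37 C. Agonist mode: compounds added and intracellular calcium fluorescence recorded kinetically for 2 min at 1 sec intervals.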

The target in assay [15] is Muscarinic acetylcholine receptor M1 (Homo sapiens) (UniProt P11229). The assay can be described thus: Cholinergic receptor muscarinic 1 (CHRM1) small molecule agonists, cell-based qHTS assay (AID 1963589). Further: nearly all actives have a fitted effect of over 35% in size. In a few lines: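 Human M1 in stable CHO line; 18 h plating, 1 h dye load 37 C; cpd added (agonist mode); Ca2+ fluorescence kinetic read, 1 s intervals; 15 conc, 3 runs.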
Chain of Muscarinic acetylcholine receptor M1 (Homo sapiens) (P11229 whole entry, looked up): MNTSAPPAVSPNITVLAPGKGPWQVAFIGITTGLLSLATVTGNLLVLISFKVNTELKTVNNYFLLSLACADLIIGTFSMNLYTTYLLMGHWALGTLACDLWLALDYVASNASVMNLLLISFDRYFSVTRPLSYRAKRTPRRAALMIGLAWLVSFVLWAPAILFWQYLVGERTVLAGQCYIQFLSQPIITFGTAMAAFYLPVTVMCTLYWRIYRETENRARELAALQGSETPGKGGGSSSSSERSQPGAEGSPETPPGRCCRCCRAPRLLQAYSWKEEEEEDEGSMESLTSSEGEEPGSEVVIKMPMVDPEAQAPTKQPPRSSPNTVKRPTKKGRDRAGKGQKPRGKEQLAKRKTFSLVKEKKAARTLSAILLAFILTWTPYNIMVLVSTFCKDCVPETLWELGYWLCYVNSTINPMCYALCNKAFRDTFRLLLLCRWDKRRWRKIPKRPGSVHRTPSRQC

Assay [16] concerns the target Beta-2 adrenergic receptor (Homo sapiens) (UniProt P07550). The assay can be described thus: Adrenergic beta2 receptor (ADRB2) small molecule antagonists, cell-based qHTS assay (AID 1963592). Further: nearly all actives have a fitted effect of over 50% in size. Further: potency means the concentration at half of the fitted maximal effect. In a few lines:
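Cells (CHO, stable ADRB2 overexpression) incubated 18-20hr at 37C; compounds added from DMSO; agonist mix (1nM isoproterenol, 100uM IBMX, 25uM Ro-20-1724) added; 0.5hr RT; d2-cAMP and anti-cAMP-cryptate added; 1hr RT; 665/615 nm read.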

Assay [17] in a line: p53 small molecule agonists, cell-based qHTS assay with rat liver microsomes (AID 1963578). Summed up:
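Agonist mode in p53RE-bla reporter cells, with compounds co-incubated 16 h at 37 C alongside 0.5 mg/mL rat liver microsomes and 0.5 mg/mL NADPH (final), followed by a 2 h LiveBLAzer detection step.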

Assay [18] is described as follows: p53 small molecule agonists, cell-based qHTS assay with human liver microsomes: qHTS cell viability counter screen (AID 1963579). Further: nearly all actives have a fitted effect of over 45% in size. Summed up: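 Metabolically activated exposure: compounds, human liver microsomes and NADPH (0.5 mg/mL final apiece) were added to p53RE-bla cells seeded 5 h earlier, left 16 h at 37 C, and then assessed for viability by CellTiter-Glo luminescence.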

Assay [19] concerns the target Muscarinic acetylcholine receptor M1 (Homo sapiens) (UniProt P11229). The assay can be described thus: Cholinergic receptor muscarinic 1 (CHRM1) small molecule antagonists, cell-based qHTS assay (AID 1963588). Further: nearly all actives have a fitted effect of over 40% in size. Summed up:
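CHRM1-CHO calcium-flux assay, antagonist mode. Cells were seeded 18 h, dye-loaded 1 h at 37 C and given compound for 5 min at RT, then acetylcholine was added at 50nM. FDSS fluorescence was read 3 min; 15 concentrations, three runs.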

Assay [20] concerns the target Beta-2 adrenergic receptor (Homo sapiens) (UniProt P07550). The assay is described as follows: Adrenergic beta2 receptor (ADRB2) small molecule agonists, cell-based qHTS assay (AID 1963593).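 Further: CHO cells stably overexpressing human ADRB2.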 Summed up: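 CHO cells stably over-expressing ADRB2 were plated overnight at 37C, then dosed with compounds plus a stimulation mix containing 100uM IBMX and 25uM Ro-20-1724 for 0.5hr at room temperature. cAMP was measured by HTRF competition, 1hr.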

Chain of D(2) dopamine receptor (Homo sapiens) (P14416 whole entry, looked up): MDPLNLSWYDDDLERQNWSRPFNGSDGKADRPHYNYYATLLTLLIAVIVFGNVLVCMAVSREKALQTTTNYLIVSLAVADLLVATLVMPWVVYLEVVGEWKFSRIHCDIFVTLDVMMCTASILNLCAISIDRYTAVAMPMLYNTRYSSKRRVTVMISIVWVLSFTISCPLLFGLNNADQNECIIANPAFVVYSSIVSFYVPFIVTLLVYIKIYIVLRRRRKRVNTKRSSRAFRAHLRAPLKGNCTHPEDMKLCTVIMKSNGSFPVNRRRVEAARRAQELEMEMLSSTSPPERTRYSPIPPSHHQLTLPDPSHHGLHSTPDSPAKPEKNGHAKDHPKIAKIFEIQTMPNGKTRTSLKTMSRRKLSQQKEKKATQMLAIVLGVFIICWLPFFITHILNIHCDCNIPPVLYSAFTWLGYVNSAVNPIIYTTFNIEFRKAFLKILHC
Chain of KiSS-1 receptor (Homo sapiens) (Q969F8 whole entry, looked up): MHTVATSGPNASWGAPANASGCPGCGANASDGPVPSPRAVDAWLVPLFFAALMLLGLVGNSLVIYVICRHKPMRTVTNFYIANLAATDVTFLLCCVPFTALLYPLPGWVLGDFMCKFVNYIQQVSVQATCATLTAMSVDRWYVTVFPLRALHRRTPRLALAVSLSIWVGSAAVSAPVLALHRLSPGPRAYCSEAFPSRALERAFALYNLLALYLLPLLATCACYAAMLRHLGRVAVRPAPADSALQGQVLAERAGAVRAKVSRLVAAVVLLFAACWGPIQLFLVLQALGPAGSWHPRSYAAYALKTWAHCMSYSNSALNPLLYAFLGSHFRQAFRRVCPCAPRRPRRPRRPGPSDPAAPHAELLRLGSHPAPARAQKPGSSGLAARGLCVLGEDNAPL
Chain of Beta-2 adrenergic receptor (Homo sapiens) (P07550 whole entry, looked up): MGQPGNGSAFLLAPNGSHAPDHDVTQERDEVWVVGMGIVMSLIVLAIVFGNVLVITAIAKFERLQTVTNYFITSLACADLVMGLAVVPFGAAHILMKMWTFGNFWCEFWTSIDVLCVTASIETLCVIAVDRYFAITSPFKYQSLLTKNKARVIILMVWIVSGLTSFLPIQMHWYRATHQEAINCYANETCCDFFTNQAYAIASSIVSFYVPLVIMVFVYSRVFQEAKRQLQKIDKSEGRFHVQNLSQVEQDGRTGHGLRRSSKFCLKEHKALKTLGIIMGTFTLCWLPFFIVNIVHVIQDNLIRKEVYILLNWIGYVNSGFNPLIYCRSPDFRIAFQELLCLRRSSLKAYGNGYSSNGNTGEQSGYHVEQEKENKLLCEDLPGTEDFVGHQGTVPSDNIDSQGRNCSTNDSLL
Chain of 5-hydroxytryptamine receptor 2A (Homo sapiens) (P28223 whole entry, looked up): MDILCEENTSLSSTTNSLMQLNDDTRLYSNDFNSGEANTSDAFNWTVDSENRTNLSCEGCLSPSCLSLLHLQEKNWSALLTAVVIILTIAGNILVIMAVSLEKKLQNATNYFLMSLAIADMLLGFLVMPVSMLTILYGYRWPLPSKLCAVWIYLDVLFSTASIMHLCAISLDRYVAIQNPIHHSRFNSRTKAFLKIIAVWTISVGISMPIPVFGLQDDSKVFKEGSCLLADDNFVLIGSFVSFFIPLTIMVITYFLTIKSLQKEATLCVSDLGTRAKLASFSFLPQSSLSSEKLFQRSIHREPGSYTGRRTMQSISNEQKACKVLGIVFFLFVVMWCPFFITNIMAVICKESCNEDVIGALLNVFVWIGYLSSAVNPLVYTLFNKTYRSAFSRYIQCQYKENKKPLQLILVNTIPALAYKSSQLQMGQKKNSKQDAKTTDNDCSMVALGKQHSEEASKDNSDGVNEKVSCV
Chain of Gonadotropin-releasing hormone receptor (Homo sapiens) (P30968 whole entry, looked up): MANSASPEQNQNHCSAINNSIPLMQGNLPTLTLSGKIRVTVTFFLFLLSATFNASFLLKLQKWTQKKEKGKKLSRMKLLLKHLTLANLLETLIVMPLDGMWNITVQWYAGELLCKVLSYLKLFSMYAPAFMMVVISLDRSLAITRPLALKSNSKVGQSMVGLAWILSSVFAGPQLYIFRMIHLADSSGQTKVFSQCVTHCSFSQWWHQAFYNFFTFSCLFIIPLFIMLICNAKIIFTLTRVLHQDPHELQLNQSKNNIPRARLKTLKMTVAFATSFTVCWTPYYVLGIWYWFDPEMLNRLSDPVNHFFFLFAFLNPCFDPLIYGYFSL

`CC(C)NCC(O)COc1ccc(CC(N)=O)cc1` (stereo unspecified): the Potency result in assay [1], in assay [2], in assay [3], in assay [4], in [5] and in assay [6] was “inactive” in each case. Also, the Potency entry in assay [7], in assay [8], in [9], in assay [10] and in assay [11] was “inactive” throughout.

As for `N#Cc1nc(Cl)c(Cl)c(Cl)c1Cl`, the figures for the Potency in assay [1], in assay [2] and in [12] were 6.11 µM (active), 2.43 µM (active) and 36.3 µM (active), respectively. Besides, the Potency entry in assay [3], in [4], in [5], in assay [13], in assay [14] and in [15] was “inactive” in each case. Besides, the Potency entry in [16], in [10] and in assay [11] was “inactive” in each case.

As for `CN(C)CCN(Cc1ccccc1)c1ccccn1`, the Potency entry in assay [1], in assay [2], in [3], in [4], in assay [17] and in assay [18] was “inactive” each time. Also, the Potency entry in assay [12], in assay [8], in [9], in assay [16], in [10] and in [11] was “inactive” throughout. The Potency in assay [13] is 7.29 µM (active).

Consider `OCCCS`, for which the Potency entry in assay [1], in [2], in assay [3], in [4], in assay [17] and in [18] was “inactive” throughout. Also, the Potency result in assay [12], in [6], in assay [7], in assay [13], in assay [19] and in assay [8] was “inactive” in each case. For the same compound, the Potency entry in [9], in assay [16], in [20] and in [10] was “inactive” each time.

`O=[N+]([O-])c1ccc(O)cc1C(F)(F)F`: the Potency in assay [1] was 30.6 µM (active); in [2], 68.6 µM (active). The Potency result in [3], in assay [4], in assay [17], in assay [12], in assay [6] and in assay [13] was “inactive” in each case. The Potency entry in assay [14], in [19], in assay [15], in [9], in assay [16] and in [10] was “inactive” each time. Moreover, in assay [11], the Potency entry is “inactive”.

For `c1ccc(Sc2ccccc2)cc1`, the Potency entry in assay [1], in [3], in assay [4], in assay [5], in assay [6] and in assay [13] was “inactive” in each case. In addition, the Potency entry in assay [14], in [19], in assay [15], in assay [9], in assay [16] and in assay [10] was “inactive” in each case. Further, in assay [11], the Potency entry is “inactive”. In assay [2], the Potency was 68.6 µM (active).

In the case of `CC1(C)[C@H](C(=O)O)N2C(=O)C[C@H]2S1(=O)=O`, the Potency result in [1], in [2], in assay [3], in assay [4], in [5] and in [7] was “inactive” throughout. Further, the Potency result in assay [8], in [16], in assay [10] and in assay [11] was “inactive” in each case. Besides, in [9], the Potency is 1.33 µM (active).

With `CC(C)(Cc1c[nH]c2ccccc12)NCC(O)COc1ccccc1C#N` (stereo unspecified), the Potency entry in [1], in assay [2], in assay [3], in [4], in [5] and in [6] was “inactive” in each case. Moreover, the Potency result in [14], in [19], in assay [15], in assay [8], in assay [9] and in assay [10] was “inactive” in each case. In assay [11], the Potency result was “inactive”. Besides, in assay [16], the Potency was 0.0067 µM (active).

For `CC1=Nc2ccccc2C1(C)C`, the Potency entry in assay [1], in assay [3], in assay [4], in assay [18], in [12] and in assay [13] was “inactive” in each case. Also, the Potency entry in assay [14], in assay [19], in [15], in assay [9], in assay [16] and in assay [20] was “inactive” throughout. Also, the Potency result in [10] and in assay [11] was “inactive” in each case. The Potency in assay [2] is 43.3 µM (active).

(Values after PubChem BioAssay (Tox21).)
